Several values for one entry are separate records, joined by “and”; a condition that tells them apart may be missing. Equal values may be shown once. Results filed as inconclusive are left out. The source holds several records for some structures; these can differ, active in one and inactive in another. Activity calls are given as the source filed them. The calls were made as follows, unless noted: active = hit-call score of the fitted dose curve at least 0.9, where 1 is the maximum; inconclusive = response in the unintended direction; inactive = score below 0.9.
How the values were obtained:
[1] = molecular target: mouse Peroxisome Proliferator-activated Receptor gamma (PPARg), Pparg (gene 19016) (UniProt P37238); experiment: ATG_mPPARg_XSP2: Attagene TRANS-FACTORIAL Multi-Species (XSP2) HepG2 Assay for mouse Peroxisome Proliferator-activated Receptor gamma (PPARg) (AID 2283830);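 also: hits are gains in reporter mRNA above DMSO so AC50 marks activation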
mouse Peroxisome Proliferator-activated Receptor gamma (PPARg), Pparg (gene 19016), sequence (P37238 whole entry, looked up, the tested form may be a part): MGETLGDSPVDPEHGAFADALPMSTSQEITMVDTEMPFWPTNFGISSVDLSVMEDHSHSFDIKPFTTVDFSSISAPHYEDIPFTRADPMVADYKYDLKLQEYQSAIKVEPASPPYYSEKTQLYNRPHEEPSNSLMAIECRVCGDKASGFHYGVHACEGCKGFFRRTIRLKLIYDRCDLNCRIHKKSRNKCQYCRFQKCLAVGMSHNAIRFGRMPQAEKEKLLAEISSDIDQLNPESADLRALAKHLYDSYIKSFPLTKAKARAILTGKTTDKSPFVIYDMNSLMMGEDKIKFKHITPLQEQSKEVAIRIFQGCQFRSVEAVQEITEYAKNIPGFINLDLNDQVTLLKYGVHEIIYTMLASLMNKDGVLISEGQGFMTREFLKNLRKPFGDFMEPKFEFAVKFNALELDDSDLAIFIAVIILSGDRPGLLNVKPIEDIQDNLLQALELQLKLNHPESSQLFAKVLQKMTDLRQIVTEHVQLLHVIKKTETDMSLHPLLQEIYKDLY
Outline: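 HepG2 cells transiently transfected with GAL4-UAS reporter units for chimeric NR-Gal4 proteins including mouse PPARg, exposed 24 h; medium contained 3 nM 6-alpha-fluorotestosterone and 1.5 nM norgestrel. Reporter mRNA quantified by RT-PCR, HpaI digestion and capillary electrophoresis, vs DMSO.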

[2] = molecular target: Nuclear receptor subfamily 1 group I member 2 (Mus musculus) (UniProt O54915); experiment: ATG_mPXR_XSP2: Attagene TRANS-FACTORIAL Multi-Species (XSP1) HepG2 Assay for mouse Pregnane X Receptor (PXR) (AID 2283831)
Nuclear receptor subfamily 1 group I member 2 (Mus musculus), sequence (O54915 whole entry, looked up, the tested form may be a part): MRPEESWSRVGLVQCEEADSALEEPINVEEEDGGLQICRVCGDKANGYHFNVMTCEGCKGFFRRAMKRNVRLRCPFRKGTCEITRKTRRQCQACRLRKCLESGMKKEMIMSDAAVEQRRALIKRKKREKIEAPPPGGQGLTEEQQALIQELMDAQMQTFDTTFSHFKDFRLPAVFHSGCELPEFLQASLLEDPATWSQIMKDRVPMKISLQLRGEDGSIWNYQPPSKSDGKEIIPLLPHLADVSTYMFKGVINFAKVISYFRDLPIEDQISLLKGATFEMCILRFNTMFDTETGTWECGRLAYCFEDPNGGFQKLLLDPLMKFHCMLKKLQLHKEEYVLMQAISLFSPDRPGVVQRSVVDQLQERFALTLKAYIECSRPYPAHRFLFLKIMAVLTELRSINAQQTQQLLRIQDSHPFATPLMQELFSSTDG
Outline: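 Transient HepG2 transfection, multiplexed GAL4-UAS reporters, NR-GAL4 chimeras. 24 h compound exposure. Readout: reporter mRNA, RT-PCR, fluorescent capillary electrophoresis; positive direction vs DMSO baseline.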

[3] = tested on: zebrafish Peroxisome Proliferator-activated Receptor gamma (PPARg), gene 557037; experiment: ATG_zfPPARg_XSP2: Attagene TRANS-FACTORIAL Multi-Species (XSP2) HepG2 Assay for zebrafish Peroxisome Proliferator-activated Receptor gamma (PPARg) (AID 2283833);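 also: actives increase reporter signal over DMSO so AC50 reflects activation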
Outline: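 Transfect HepG2 with multiplexed GAL4-UAS reporter constructs; dose chemical 24 h; isolate RNA, reverse-transcribe, PCR-amplify, label and digest reporter products; resolve by capillary electrophoresis. Activity taken as increase over DMSO.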

[4] = tested on: turtle Thyroid Hormone Receptor, alpha (TRa), gene 101949057; experiment: ATG_trTRa_XSP2: Attagene TRANS-FACTORIAL Multi-Species (XSP1) HepG2 Assay for turtle Thyroid Hormone Receptor, alpha (TRa) (AID 2283834);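 also: hits raise reporter mRNA over the DMSO baseline so AC50 marks activators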
Outline: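 Readout: reporter mRNA induction, fluorescence after RT-PCR, HpaI digestion and capillary electrophoresis. Transiently transfected HepG2, exogenous NR-Gal4 chimera driving GAL4-UAS reporter, 24 h compound exposure. Activity fitted upward relative to DMSO baseline.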

[5] = molecular target: zebrafish Thyroid Hormone Receptor beta (TRb), thrb (gene 30607) (UniProt Q9PVE4); experiment: ATG_zfTRb_XSP2: Attagene TRANS-FACTORIAL Multi-Species (XSP1) HepG2 Assay for zebrafish Thyroid Hormone Receptor beta (TRb) (AID 2283836);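 as to AC50: potency for induction of reporter signal above DMSO so agonist direction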
zebrafish Thyroid Hormone Receptor beta (TRb), thrb (gene 30607), sequence (Q9PVE4 whole entry, looked up, the tested form may be a part): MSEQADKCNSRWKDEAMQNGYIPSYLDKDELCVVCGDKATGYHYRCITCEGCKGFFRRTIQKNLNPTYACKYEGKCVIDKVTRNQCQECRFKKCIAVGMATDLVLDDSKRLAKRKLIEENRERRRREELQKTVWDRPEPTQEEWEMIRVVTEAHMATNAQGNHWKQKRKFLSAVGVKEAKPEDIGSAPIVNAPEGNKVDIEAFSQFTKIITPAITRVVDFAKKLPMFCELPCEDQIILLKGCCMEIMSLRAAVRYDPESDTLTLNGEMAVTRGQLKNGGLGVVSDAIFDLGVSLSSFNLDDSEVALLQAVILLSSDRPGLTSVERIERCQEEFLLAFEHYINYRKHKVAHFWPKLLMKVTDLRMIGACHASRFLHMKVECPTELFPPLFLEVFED
Outline: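 HepG2 cells transiently transfected with multiplexed GAL4-UAS reporter units expressing chimeric NR-Gal4 proteins; read 24 h after dosing. Reporter mRNA quantified by RT-PCR, 6-FAM labelling, HpaI digest and capillary electrophoresis; gain of signal fitted relative to DMSO.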

[6] = molecular target: frog Thyroid hormone Receptor alpha (TRa), thra-a (gene 397942) (UniProt P15204); experiment: ATG_frTRa_XSP2: Attagene TRANS-FACTORIAL Multi-Species (XSP2) HepG2 Assay for frog Thyroid hormone Receptor alpha (TRa) (AID 2283839);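 as to AC50: AC50 reflects induction of frog TRa-driven reporter mRNA above DMSO baseline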
frog Thyroid hormone Receptor alpha (TRa), thra-a (gene 397942), sequence (P15204 whole entry, looked up): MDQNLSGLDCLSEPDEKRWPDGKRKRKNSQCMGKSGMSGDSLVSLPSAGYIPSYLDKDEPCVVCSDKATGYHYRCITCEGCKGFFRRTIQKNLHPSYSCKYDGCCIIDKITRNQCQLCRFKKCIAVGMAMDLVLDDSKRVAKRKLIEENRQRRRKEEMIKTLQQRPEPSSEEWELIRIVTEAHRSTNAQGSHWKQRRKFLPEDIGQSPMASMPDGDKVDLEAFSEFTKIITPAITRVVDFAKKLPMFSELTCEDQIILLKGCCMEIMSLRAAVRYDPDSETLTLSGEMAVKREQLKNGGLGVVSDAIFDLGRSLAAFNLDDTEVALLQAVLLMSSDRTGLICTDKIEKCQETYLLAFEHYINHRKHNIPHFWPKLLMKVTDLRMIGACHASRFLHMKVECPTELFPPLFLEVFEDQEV
Procedure: ATG_XSP2_multi-species_TRANS is a cell-based, multiplexed assay created by modifying the existing Attagene TRANS-FACTORIAL system to include a panel of nuclear receptors from some or all the following species: human (Homo sapiens), mouse (Mus musculus), frog (Xenopus laevis), zebrafish (Danio rerio), chicken (Gallus gallus), and turtle (Chrysemys picta). The ECOTOX-FACTORIAL format uses HepG2, a human liver cell line, with measurements taken at 24 hours after chemical dosing in a 24-well plate. Xsp2 included 3 nM 6-alpha-fluorotestosterone and 1.5 nM norgestrel to stimulate the androgen receptor.ATG_frTRa_XSP2 is one of 29 assay components measured or calculated from the ATG_XSP2_multi-species_TRANS assay. It is designed to make measurements of mRNA induction, a form of inducible reporter, as detected with fluorescence intensity signals by Reverse transcription polymerase chain reaction (RT-PCR) and Capillary electrophoresis technology.The assay endpoint ATG_frTRa_XSP2 was analyzed in the positive analysis fitting direction relative to DMSO as the negative control and baseline of activity. Using a type of inducible reporter, measures of mRNA for gain-of-signal activity can be used to understand the reporter gene at the transcription factor-level as they relate to the gene TR. Furthermore, this assay endpoint can be referred to as a primary readout, because this assay has produced multiple assay endpoints where this one serves a reporter gene function. To generalize the intended target to other relatable targets, this assay endpoint is annotated to the nuclear receptor intended target family, where the subfamily is non-steroidal.
Human liver HepG2 cells are transiently transfected with multiple reporter transcription units (MRTUs) in 6-well plates using FuGene 6 reagent (Roche; 3 ml FuGene/1 mg DNA). The MRTU constructs are regulated by a cis-regulating element (promoter). […] A major difference between the CIS and TRANS system is that in CIS activities of endogenous TFs are measured, whereas the TRANS assay evaluates changes in activities of exogenous, chimeric NR-Gal4 proteins. […] At the end of 24 hour incubation, total RNA was isolated using TriZol reagent (Invitrogen). The isolated RNA is then reverse-transcribed using oligo(dT) primer and Mo-MLV reverse transcriptase (Invitrogen) with DNAse I (Ambion) treatment for 30 min. The one-tenth of the produced cDNA was amplified by PCR using Taq DNA polymerase (Invitrogen) and two reporter sequence-specific primers. The PCR products were fluorescently labeled by primer extension with 6-arboxyfluorescein (6-FAM) 5'-labeled reporter sequence-specific primer (2 min at 95 C, 20 s at 68 C and 10 min at 72 C) and these products were digested with 5U of HpaI (New England Biolabs) for 2h at 37 C. The fragments were purified using Qiaquick PCR columns (Qiagen), analyzed on an ABI 3130xL genetic analyzer (Applied Biosystems) with peak positions identified by using a set of X-rhodamine (ROX)-labeled MapMarker1000 molecular weight standards (BioVentures). The raw capillary electrophoresis data was processed using Attagraph software (Attagene).

[7] = molecular target: zebrafish Thyroid Hormone Receptor alpha (TRa), thraa (gene 30670) (UniProt Q98867); experiment: ATG_zfTRa_XSP2: Attagene TRANS-FACTORIAL Multi-Species (XSP1) HepG2 Assay for zebrafish Thyroid Hormone Receptor alpha (TRa) (AID 2283832);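 also: actives raise zebrafish TRa-Gal4 reporter transcript above DMSO baseline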
zebrafish Thyroid Hormone Receptor alpha (TRa), thraa (gene 30670), sequence (Q98867 whole entry, looked up, the tested form may be a part): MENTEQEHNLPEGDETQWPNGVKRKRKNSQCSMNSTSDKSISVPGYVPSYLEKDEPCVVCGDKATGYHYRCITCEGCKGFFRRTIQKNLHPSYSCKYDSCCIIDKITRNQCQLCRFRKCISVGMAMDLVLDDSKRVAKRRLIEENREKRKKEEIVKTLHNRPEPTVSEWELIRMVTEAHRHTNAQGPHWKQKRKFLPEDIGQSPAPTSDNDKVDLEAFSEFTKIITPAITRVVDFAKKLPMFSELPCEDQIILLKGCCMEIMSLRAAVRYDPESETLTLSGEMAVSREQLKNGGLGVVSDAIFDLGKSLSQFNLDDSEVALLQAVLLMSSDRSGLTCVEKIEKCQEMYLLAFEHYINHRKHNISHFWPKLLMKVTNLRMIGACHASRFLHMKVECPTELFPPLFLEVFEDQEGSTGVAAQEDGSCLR
Outline: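 HepG2 cells transiently transfected with multiplexed GAL4-UAS reporter units expressing chimeric NR-Gal4 proteins; 24 h after dosing, reporter mRNA measured by RT-PCR, FAM labelling, HpaI digestion and capillary electrophoresis; gain of signal versus DMSO baseline.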

[8] = ATG_M_61_XSP2: Attagene TRANS-FACTORIAL Multi-Species (XSP2) HepG2 Assay for M61 Transcription Factor (Internal Marker) (AID 2283835; active = hit-call score of the fitted dose curve at least 0.9, where 1 is the maximum; inactive = score below 0.9;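 also: active means a rise in signal above the DMSO baseline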)
Outline: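 HepG2 cells transiently transfected with multiple GAL4-UAS reporter units; reporter mRNA measured 24 h after dosing by RT-PCR, fluorescent labelling and capillary electrophoresis. Medium contained 3 nM 6-alpha-fluorotestosterone and 1.5 nM norgestrel; internal marker, DMSO baseline.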

[9] = ATG_XTT_Cytotoxicity_XSP2: Cytotoxicity Assessment in the Attagene TRANS-FACTORIAL Multi-Species (XSP2) HepG2 Assay (AID 2283837)
Outline: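 HepG2 cells, transiently transfected with multiple reporter constructs, exposed to chemical for 24 h. Cell number assessed with XTT fluorescence read-out; loss of signal fitted relative to DMSO.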

[10] = molecular target: human Thyroid hormone Receptor alpha (TRa), THRA (gene 7067) (UniProt P10827); experiment: ATG_hTRa_XSP2: Attagene TRANS-FACTORIAL Multi-Species (XSP2) HepG2 Assay for human Thyroid hormone Receptor alpha (TRa) (AID 2283838)
human Thyroid hormone Receptor alpha (TRa), THRA (gene 7067), sequence (P10827 whole entry, looked up, the tested form may be a part): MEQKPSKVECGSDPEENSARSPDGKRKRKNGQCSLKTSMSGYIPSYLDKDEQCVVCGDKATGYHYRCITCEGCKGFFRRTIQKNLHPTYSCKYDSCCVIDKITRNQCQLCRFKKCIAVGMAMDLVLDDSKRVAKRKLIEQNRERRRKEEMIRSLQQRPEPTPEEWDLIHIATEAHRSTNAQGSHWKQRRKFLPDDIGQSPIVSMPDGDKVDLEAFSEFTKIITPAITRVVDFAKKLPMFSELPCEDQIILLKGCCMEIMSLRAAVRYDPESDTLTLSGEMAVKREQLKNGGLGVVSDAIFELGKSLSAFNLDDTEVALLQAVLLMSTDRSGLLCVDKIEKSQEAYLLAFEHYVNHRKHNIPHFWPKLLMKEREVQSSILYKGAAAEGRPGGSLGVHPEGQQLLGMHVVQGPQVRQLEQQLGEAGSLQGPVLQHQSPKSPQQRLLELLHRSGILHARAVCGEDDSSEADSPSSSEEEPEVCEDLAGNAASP
Outline: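 HepG2 cells transiently transfected with multiplexed GAL4-UAS reporter units and exogenous NR-GAL4 chimeras; 24 h chemical exposure with 3 nM 6-alpha-fluorotestosterone and 1.5 nM norgestrel present. Reporter mRNA measured by RT-PCR, FAM labelling, HpaI digestion, capillary electrophoresis; gain-of-signal versus DMSO.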

Measured: AC50

CCCCCCCCCCCCN
inactive: [2] | [3] | [4] | [5] | [6]
active: [1] 46.2 µM and 37.7 µM

CN(C)C(=N)N=C(N)N
inactive: [1] | [7] | [3] | [4] | [5] | [6]

CN(CCOc1ccc(CC2SC(=O)NC2=O)cc1)c1ccccn1 (configuration not stated)
inactive: [3] | [8] | [5] | [6]

O=c1cc(-c2ccccc2)oc2cc(O)cc(O)c12
inactive: [7] | [3] | [4] | [8] | [5] | [9]
active: [1] 7.92 µM and 1.57 µM | [2] 12.3 µM and 25.9 µM | [5] 100 µM | [10] 10.9 µM and 7.51 µM | [6] 26.2 µM and 1.8 µM

O=C(Oc1ccccc1)c1ccc(O)cc1
inactive: [1] | [7] | [3] | [4] | [5] | [10] | [6]
active: [1] 68.1 µM | [2] 33.2 µM | [6] 166 µM
